Experimental data reported in the antibiotic and cytotoxicity screens of Wong et al. (2023).
The campaign covered roughly 39,000 compounds. About 3,300 (8.5%) were called active. Shown is part of a subset that was picked to be rich in actives.

The compounds below were run on HepG2 (assay: cytotoxicity call (relative viability < 0.9)). Conditions: 10 µM.
For `COCC#Cc1cnc2c(c1)C(=O)N([C@H](C)CO)C[C@@H](C)[C@H](CN(C)C(C)=O)O2`, the cytotoxicity call was “inactive”. In the case of `COc1ccc(S(=O)(=O)N(C)C[C@@H]2OCCCC[C@H](C)Oc3ccc(NS(=O)(=O)c4ccc(Cl)cc4)cc3C(=O)N([C@H](C)CO)C[C@@H]2C)cc1`, the cytotoxicity call is reported as “active”. `C[C@@H]1CN([C@H](C)CO)C(=O)c2cc(NC(=O)CCCN(C)C)ccc2O[C@@H]1CN(C)S(=O)(=O)c1cccs1` was tested, and the cytotoxicity call was “inactive”. For `C[C@H](CO)N1C[C@H](C)[C@@H](CN(C)Cc2ccc(Oc3ccccc3)cc2)Oc2c(NC(=O)c3nc4ccccc4s3)cccc2C1=O`, the cytotoxicity call was “active”. With `CC(=O)NCCOc1ccc(C(=O)O)cc1` the cytotoxicity call was “inactive”. `C[C@H]1CCCCO[C@H](CN(C)Cc2ccc3c(c2)OCO3)[C@@H](C)CN([C@@H](C)CO)C(=O)c2cc(NS(=O)(=O)c3ccc(Cl)cc3)ccc2O1` was tested, and the cytotoxicity call was “inactive”. In the case of `COc1ccc(NC(=O)N(C)C[C@H]2Oc3ccc(NS(=O)(=O)c4cn(C)cn4)cc3CC(=O)N([C@H](C)CO)C[C@@H]2C)cc1`, the cytotoxicity call is reported as “inactive”. For `Cc1noc(C)c1S(=O)(=O)Nc1ccc2c(c1)CC(=O)N([C@@H](C)CO)C[C@H](C)[C@H](CN(C)Cc1ccncc1)O2`, the cytotoxicity call was “inactive”. In the case of `CSc1ccc2cc(CN(C[C@H]3CCCO3)C(=O)c3ccco3)c(N(C)Cc3csc(C)n3)nc2c1`, the cytotoxicity call is reported as “inactive”. `C[C@@H]1CN([C@H](C)CO)S(=O)(=O)c2ccc(C3=CCCCC3)cc2O[C@H]1CN(C)S(=O)(=O)c1cn(C)cn1` was tested, and the cytotoxicity call was “inactive”. In the case of `Cc1ccc(-c2csc(-c3ccc(CN)cc3)n2)cc1`, the cytotoxicity call is reported as “inactive”. For `O=S(=O)(c1ccc(-n2cnnn2)cc1)N1CCNCC1`, the cytotoxicity call was “inactive”. With `C[C@@H]1CN([C@@H](C)CO)C(=O)Cc2cc(NC(=O)CCN3CCOCC3)ccc2O[C@H]1CN(C)S(=O)(=O)c1cn(C)cn1` the cytotoxicity call was “inactive”. With `COc1cccc(NC(=O)N(C)C[C@H]2Oc3cc(Br)ccc3S(=O)(=O)N([C@H](C)CO)C[C@H]2C)c1` the cytotoxicity call was “inactive”. For `O=C1O[C@@H](c2ccccc2)[C@@H](c2ccccc2)N2[C@@H](c3ccc(OCCO)cc3)[C@]3(C(=O)Nc4ccc(C#CC5=CCCCC5)cc43)[C@@H](C(=O)N3CCCCCCC3)[C@H]12`, the cytotoxicity call was “active”. For `CSC[C@H]1O[C@H](n2ccc3c(N)ncnc32)[C@@H](O)[C@H]1O`, the cytotoxicity call was “inactive”. For `C[C@@H]1CCCCO[C@H](CN(C)C(=O)c2ccncc2)[C@H](C)CN([C@H](C)CO)C(=O)c2cc(NS(C)(=O)=O)ccc2O1`, the cytotoxicity call was “inactive”. For `O=C(C[C@@H]1C[C@H]2c3cc(NC(=O)NC4CCCC4)ccc3O[C@H]2[C@@H](CO)O1)NCc1ccc2c(c1)OCO2`, the cytotoxicity call was “inactive”. `C[C@H](CO)N1C[C@H](C)[C@@H](CN(C)S(C)(=O)=O)Oc2cc(C#Cc3ccc(F)cc3)ccc2S1(=O)=O` was tested, and the cytotoxicity call was “inactive”. With `C[C@H](CO)N1C[C@H](C)[C@H](CN(C)S(=O)(=O)c2cn(C)cn2)Oc2c(NC(=O)Nc3ccc(F)cc3)cccc2C1=O` the cytotoxicity call was “inactive”. `CCS(=O)(=O)CCn1c([N+](=O)[O-])cnc1C` [listing 2 of 2 here] was tested, and the cytotoxicity call was “active”. For `C[C@@H]1CCCCO[C@H](CN(C)Cc2ccccc2)[C@H](C)CN([C@H](C)CO)C(=O)c2cc(NC(=O)NC3CCCCC3)ccc2O1`, the cytotoxicity call was “inactive”. In the case of `CCS(=O)(=O)CCn1c([N+](=O)[O-])cnc1C` [listing 1 of 2 here], the cytotoxicity call is reported as “inactive”. In the case of `C[C@@H]1CN([C@@H](C)CO)S(=O)(=O)c2ccc(C#CCC3CCCC3)cc2O[C@H]1CN(C)C(=O)c1cnccn1`, the cytotoxicity call is reported as “inactive”. With `C[C@H]1CC=CC[C@@H](c2ccc3c(c2)OCO3)NC(=O)[C@H](Cc2ccccc2)N(C)C(=O)c2ccccc2O1` the cytotoxicity call was “inactive”. In the case of `C[C@@H]1CN([C@@H](C)CO)C(=O)Cc2cc(NC(=O)Nc3cccc4ccccc34)ccc2O[C@@H]1CN(C)C(=O)Nc1ccc(C(F)(F)F)cc1`, the cytotoxicity call is reported as “inactive”. In the case of `C[C@H]1CN([C@@H](C)CO)C(=O)Cc2cc(NC(=O)Nc3ccc4c(c3)OCO4)ccc2O[C@H]1CN(C)Cc1ccc(-c2ccccc2)cc1`, the cytotoxicity call is reported as “inactive”. `CN1C(=O)c2cc(NC(=O)C3CCC3)ccc2OC[C@H]2O[C@H](CC(=O)NCCc3ccncc3)CC[C@@H]21` was tested, and the cytotoxicity call was “inactive”. `C[C@@H]1CCCCO[C@@H](CN(C)C(=O)Nc2ccc(F)cc2)[C@@H](C)CN([C@@H](C)CO)C(=O)c2cc(NC(=O)C3CCCCC3)ccc2O1` was tested, and the cytotoxicity call was “inactive”. `O=C(O[C@@H]1O[C@@H]2COC(=O)c3cc(O)c(O)c(O)c3-c3c(cc(O)c(O)c3O)C(=O)O[C@H]2[C@H](OC(=O)c2cc(O)c(O)c(O)c2)[C@H]1OC(=O)c1cc(O)c(O)c(O)c1)c1cc(O)c(O)c(O)c1` was tested, and the cytotoxicity call was “active”. In the case of `C[C@H]1CCc2[nH]c3ccccc3c2C1`, the cytotoxicity call is reported as “active”. In the case of `Cc1cccc(C)c1NC(=O)c1ccccc1C(=O)O`, the cytotoxicity call is reported as “active”. In the case of `C[C@@H]1CCCCO[C@H](CN(C)C(=O)NC2CCCCC2)[C@H](C)CN([C@H](C)CO)C(=O)c2cc(NC(=O)NC3CCCCC3)ccc2O1`, the cytotoxicity call is reported as “active”. `C[C@H](CO)N1C[C@H](C)[C@@H](CN(C)Cc2ccc(Cl)c(Cl)c2)Oc2ccc(NC(=O)Nc3ccc(F)cc3)cc2C1=O` was tested, and the cytotoxicity call was “inactive”. In the case of `C[C@H]1CN([C@@H](C)CO)C(=O)c2cccc(NC(=O)Nc3ccc4c(c3)OCO4)c2O[C@@H]1CN(C)Cc1ccc(Cl)c(Cl)c1`, the cytotoxicity call is reported as “inactive”. `C[C@@H]1CCCCO[C@H](CN(C)Cc2ccc(C(=O)O)cc2)[C@@H](C)CN([C@H](C)CO)C(=O)c2cc(NC(=O)c3ccccc3)ccc2O1` was tested, and the cytotoxicity call was “inactive”. With `COc1oc(C(=O)NC2CCCCC2)c(-c2ccc(Cl)cc2)c1S(=O)(=O)c1ccc(Cl)cc1` the cytotoxicity call was “inactive”. In the case of `COc1ccc(S(=O)(=O)N(C)C[C@@H]2Oc3c(NC(=O)Nc4c(C)noc4C)cccc3C(=O)N([C@H](C)CO)C[C@H]2C)cc1`, the cytotoxicity call is reported as “inactive”. `CN1C(=O)c2cc(NS(=O)(=O)c3cccc(F)c3)ccc2OC[C@H]2O[C@H](CC(=O)NCCN3CCCCC3)CC[C@H]21` was tested, and the cytotoxicity call was “inactive”. For `Cc1noc(C)c1S(=O)(=O)N(C)C[C@H]1Oc2ccc(NS(=O)(=O)c3ccc(Cl)cc3)cc2CC(=O)N([C@H](C)CO)C[C@H]1C`, the cytotoxicity call was “inactive”. `C[C@H](CO)N1C[C@H](C)[C@H](CN(C)Cc2ccc(Oc3ccccc3)cc2)Oc2c(NC(=O)Nc3ccc4c(c3)OCO4)cccc2C1=O` was tested, and the cytotoxicity call was “active”. With `C[C@H]1CN([C@@H](C)CO)C(=O)c2cc(NC(=O)Nc3cccc4ccccc34)ccc2O[C@H]1CN(C)Cc1ccc(C(=O)O)cc1` the cytotoxicity call was “inactive”. `COc1cccc(S(=O)(=O)N2C[C@H](O)COC[C@H]3O[C@@H](CC(=O)N4CCOCC4)CC[C@@H]32)c1` was tested, and the cytotoxicity call was “inactive”. For `COc1ccc(NC(=O)Nc2ccc3c(c2)C(=O)N([C@H](C)CO)C[C@@H](C)[C@@H](CN(C)Cc2ccc(C(F)(F)F)cc2)O3)cc1`, the cytotoxicity call was “inactive”. With `C[C@H](CO)N1C[C@H](C)[C@@H](CN(C)Cc2ccc(Oc3ccccc3)cc2)Oc2ccc(NS(=O)(=O)c3ccc(Cl)cc3)cc2CC1=O` the cytotoxicity call was “inactive”. For `C[C@@H]1CCCCO[C@H](CN(C)S(=O)(=O)c2ccc(F)cc2)[C@@H](C)CN([C@H](C)CO)C(=O)c2cc(NC(=O)Cc3ccccc3)ccc2O1`, the cytotoxicity call was “active”. In the case of `C[C@@H](O)CN1CCN(S(=O)(=O)C2CC2)CC1`, the cytotoxicity call is reported as “inactive”. With `C[C@@H]1CN([C@@H](C)CO)C(=O)CCCn2nncc2CO[C@@H]1CN(C)S(=O)(=O)c1ccc2c(c1)OCCCO2` the cytotoxicity call was “inactive”. With `Cc1sccc1-c1csc(N)n1` the cytotoxicity call was “inactive”. With `CNC[C@H]1OCCCC[C@@H](C)Oc2ccc(NC(=O)Nc3ccc(C(F)(F)F)cc3)cc2C(=O)N([C@H](C)CO)C[C@H]1C` the cytotoxicity call was “inactive”. For `C/C=C/c1ccc2c(c1)O[C@H](CN(C)C(=O)c1ccc3c(c1)OCO3)[C@H](C)CN([C@@H](C)CO)S2(=O)=O`, the cytotoxicity call was “inactive”. For `C[C@H]1CN([C@@H](C)CO)C(=O)c2cccc(NC(=O)Nc3ccc4c(c3)OCO4)c2O[C@@H]1CN(C)Cc1ccc(C(=O)Nc2ccccc2N)cc1`, the cytotoxicity call was “inactive”. For `COc1cc(-c2ccc(NN=C3C=Cc4c(S(=O)(=O)O)cc(S(=O)(=O)O)c(N)c4C3=O)c(OC)c2)ccc1NN=C1C=Cc2c(S(=O)(=O)O)cc(S(=O)(=O)O)c(N)c2C1=O`, the cytotoxicity call was “active”. In the case of `C[C@@H]1CCCCO[C@@H](CN(C)C(=O)Nc2ccccc2)[C@@H](C)CN([C@H](C)CO)C(=O)c2cc(NS(=O)(=O)c3cccs3)ccc2O1`, the cytotoxicity call is reported as “inactive”. `COc1ccc(S(=O)(=O)Nc2ccc3c(c2)C(=O)N([C@H](C)CO)C[C@@H](C)[C@H](CN(C)Cc2ccc(Oc4ccccc4)cc2)O3)cc1` was tested, and the cytotoxicity call was “active”. For `C[C@H]1CN([C@@H](C)CO)C(=O)c2cc(NC(=O)NC3CCCCC3)ccc2O[C@@H]1CN(C)Cc1ccc(C(F)(F)F)cc1`, the cytotoxicity call was “inactive”. With `O=C(NC1=C(c2ccc(OC(F)(F)F)cc2)C(=O)c2ccccc2C1=O)c1ccc(Br)cc1` the cytotoxicity call was “inactive”. For `CC(C)(C)[S@@](=O)N1Cc2cc(C(=O)N3CCCCC3)nc(-c3cccc(C4=CCCC4)c3)c2[C@H]1CCO`, the cytotoxicity call was “inactive”. With `Cc1ccc(S(=O)(=O)Nc2ccc3c(c2)C(=O)N([C@H](C)CO)C[C@H](C)[C@@H](CN(C)C(=O)Cc2ccccc2)OCCCC[C@H](C)O3)cc1` the cytotoxicity call was “inactive”. `c1ccc(-c2cc(-c3nc4ccccc4[nH]3)c3ccccc3n2)cc1` was tested, and the cytotoxicity call was “inactive”. With `CN(C)CCNC(=O)[C@H]1Cn2ccnc2C2(CCN(Cc3nccs3)CC2)O1` the cytotoxicity call was “inactive”.
